{
  "source": "PubChem BioAssay AID2546",
  "about": "(National Center for Advancing Translational Sciences (NCATS), 2010)",
  "note": "About 11,000 (3.5%) of roughly 310,000 compounds were called active. Roughly 8% stayed inconclusive and do not appear here. The sample holds actives, similar compounds and a random draw of the others, so the mix is not that of the screen. The call rests on the fitted dose curve; in most records, active means well fitted inhibition curve with a large enough effect; inconclusive means small, poorly fitted or top-dose-only effect, or effect the other way; inactive means flat fitted curve, though single readings scatter. On the % scale 0 is the no-effect control and ±100 the full control effect; potency means the concentration at half of the fitted maximal effect.",
  "data": [
    {"assay": "VP16 counterscreen qHTS for inhibitors of ROR gamma transcriptional activity;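 further: Gal4-VP16 expression switched on by copper sulfate through the metallothionein promoter; nearly all actives have a fitted effect of over 50% in size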", "conditions": "Drosophila S2 Gal4-VP16 UAS-luciferase, luminescence, 20 h; series mostly up to 53.6 µM; activity, negative = inhibition: at the top concentration", "values": [
      {"compound": "Cc1sc2nc(SCCO)n(-c3ccccc3)c(=O)c2c1C", "activity, negative = inhibition": "-3% (inactive)"},
      {"compound": "CCOC(=O)Cc1csc(NC(=O)CSc2nc(C)cc(=O)[nH]2)n1", "activity, negative = inhibition": "6.99% (inactive)"},
      {"compound": "CCOc1ccc(NC(=O)C2CCN(C(=O)N3CCOc4ccccc43)CC2)cc1", "activity, negative = inhibition": "-5.72% (inactive)"},
      {"compound": "O=C(Nc1cccc(Cl)c1)Nc1nnc(-c2ccccc2)o1", "activity, negative = inhibition": "-17.2% (inactive)"},
      {"compound": "N#Cc1ccc(C(=O)Nc2nc(-c3cccs3)c(C(=O)C(F)(F)F)s2)cc1", "Potency": "3.16 µM (active)"},
      {"compound": "Cc1cccc(OCCC(=O)Nc2ccccc2C(N)=O)c1", "activity, negative = inhibition": "1.04% (inactive)"},
      {"compound": "O=C(CC1CCCCC1)NCc1ccccc1", "activity, negative = inhibition": "24% (inactive)"},
      {"compound": "CCCN1C2CCCC1CC(NC(=O)NC13CC4CC(CC(C4)C1)C3)C2", "note": "(configuration not stated)", "activity, negative = inhibition": "-1.88% (inactive)"},
      {"compound": "Cn1c(C(=O)N2CCCC(C(=O)NCc3ccccc3)C2)cc2sccc21", "note": "(configuration not stated)", "activity, negative = inhibition": "0.53% (inactive)"},
      {"compound": "CN1CCN(S(=O)(=O)c2ccc(NC(=S)NC(=O)C3CC3)cc2)CC1", "activity, negative = inhibition": "-9.66% (inactive)"},
      {"compound": "CCCOc1ccc(C2=CSC3=NCCN23)cc1Cl", "activity, negative = inhibition": "-2.84% (inactive)"},
      {"compound": "COc1ccc(/C=C2\\SC(=S)N(CCC(=O)Nc3cccc(C(=O)O)c3)C2=O)cc1OC", "activity, negative = inhibition": "-1.72% (inactive)"},
      {"compound": "O=C(CCCN1C(=O)/C(=C/c2ccccc2)SC1=S)Nc1ccc(O)cc1", "Potency": "2 µM (active)"},
      {"compound": "Cc1ccc2nc(N(CCN(C)C)C(=O)C3=COCCO3)sc2c1", "activity, negative = inhibition": "19.1% (inactive)"},
      {"compound": "CCOC(=O)CSc1nc2sc3c(c2c(=O)[nH]1)CC(C)(C)OC3", "activity, negative = inhibition": "-4.44% (inactive)"},
      {"compound": "O=C(CSc1nc(-c2ccccc2)cs1)Nc1cccc([N+](=O)[O-])c1", "activity, negative = inhibition": "-25.9% (inactive)"},
      {"compound": "Cc1cccc(NC(=S)NCCc2ccc(F)cc2)c1C", "Potency": "6.31 µM (active)"},
      {"compound": "CC(C)Oc1ccc(Cc2n[nH]c(=S)n2Cc2ccccc2)cc1Cl", "activity, negative = inhibition": "-9.9% (inactive)"},
      {"compound": "CC(C)Oc1ccc(CCc2n[nH]c(=S)n2Cc2ccccc2)cc1", "Potency": "15.8 µM (active)"},
      {"compound": "CCc1nnc(NC(=O)C2CCCN2S(=O)(=O)c2ccccc2)s1", "note": "(configuration not stated)", "activity, negative = inhibition": "6.92% (inactive)"},
      {"compound": "Cn1nccc1C(=O)N1CCCC(C(=O)c2ccc(Oc3ccccc3)cc2)C1", "note": "(configuration not stated)", "activity, negative = inhibition": "-13.8% (inactive)"},
      {"compound": "COc1ccc(NC(=O)CCCC2CCCCC2)c(OC)c1", "activity, negative = inhibition": "9.83% (inactive)"},
      {"compound": "Oc1cccc(/C=N/Nc2ccc(Cl)nn2)c1O", "Potency": "2.82 µM (active)"},
      {"compound": "C[n+]1ccc(C(=O)NCc2ccccc2)cc1", "activity, negative = inhibition": "-9.88% (inactive)"},
      {"compound": "Cc1cc(C)cc(NC(=S)NCc2ccc(F)cc2)c1", "Potency": "3.98 µM (active)"},
      {"compound": "COc1cccc(N(CC(=O)NCc2ccccc2)C(=O)CCC(=O)Nc2nccs2)c1", "activity, negative = inhibition": "3.14% (inactive)"},
      {"compound": "O=C(COC(=O)c1ccc(F)cc1)Nc1nc2ccc([N+](=O)[O-])cc2s1", "activity, negative = inhibition": "-1.03% (inactive)"},
      {"compound": "CC(=O)c1c(C)oc2ccc(NS(=O)(=O)c3ccccc3)cc12", "activity, negative = inhibition": "-22.8% (inactive)"},
      {"compound": "CCN(CC)CCN(C(=O)c1ccc(S(=O)(=O)N2CCOCC2)cc1)c1nc2cc3c(cc2s1)OCCO3", "activity, negative = inhibition": "-4.42% (inactive)"},
      {"compound": "Cc1ccc(-c2cc(C(F)(F)F)n3ncc(C(=O)N4CCCCC4c4cccnc4)c3n2)cc1", "note": "(configuration not stated)", "activity, negative = inhibition": "-3.74% (inactive)"},
      {"compound": "COc1cccc(CNC(=O)COc2cc(O)c3c(c2)OC(C)(C)CC3=O)c1", "activity, negative = inhibition": "3.82% (inactive)"},
      {"compound": "CC(=O)Nc1ccc(S(=O)(=O)N2N=NC3C2C2CC4C3(CN(C(=O)OC(C)(C)C)S4(=O)=O)O2)cc1", "note": "(configuration not stated)", "activity, negative = inhibition": "2.47% (inactive)"},
      {"compound": "COc1ccc(C)cc1NC(=S)N1CCOCC1", "activity, negative = inhibition": "-2.62% (inactive)"},
      {"compound": "CCOC(=O)C1CCN(C(=O)C2CCCN(S(=O)(=O)c3ccc(OC)c(Cl)c3)C2)CC1", "note": "(configuration not stated)", "activity, negative = inhibition": "-22.2% (inactive)"},
      {"compound": "COCCNc1ccc(-c2n[nH]c(=O)c3ccccc23)cc1[N+](=O)[O-]", "activity, negative = inhibition": "-1.01% (inactive)"},
      {"compound": "O=C(Nc1ccc2nc3n(c(=O)c2c1)CCCCC3)c1ccccc1Cl", "activity, negative = inhibition": "-19.2% (inactive)"},
      {"compound": "S=c1[nH]c2ccccc2c2ccccc12", "Potency": "17.8 µM (active)"},
      {"compound": "COc1ccccc1C(=O)NNC(=O)CCN1C(=O)/C(=C\\c2ccccc2)SC1=S", "activity, negative = inhibition": "-9.43% (inactive)"},
      {"compound": "O=C(Nc1nc2ccc([N+](=O)[O-])cc2s1)c1ccc(S(=O)(=O)N2CCCc3ccccc32)cc1", "Potency": "3.98 µM (active)"},
      {"compound": "Cc1csc(NC(=O)NC2(C(F)(F)F)Oc3ccccc3O2)n1", "activity, negative = inhibition": "1.3% (inactive)"},
      {"compound": "Cn1c(CO)cnc1SCc1ccccc1", "activity, negative = inhibition": "1.65% (inactive)"},
      {"compound": "Cc1cccc(C(=O)Nc2ccccc2N2CCN(c3ccc(F)cc3)CC2)c1", "activity, negative = inhibition": "-2.23% (inactive)"},
      {"compound": "Cc1ccccc1N/C(SCc1ccc(Cl)cc1)=C(/C#N)C(N)=O", "activity, negative = inhibition": "-0.144% (inactive)"},
      {"compound": "Cc1ccccc1OC/C(O)=C(\\C#N)c1nc2ccccc2[nH]1", "activity, negative = inhibition": "-17.7% (inactive)"},
      {"compound": "O=C(NCCc1cccc(F)c1)C1CCCN(c2nc3ccccc3s2)C1", "note": "(configuration not stated)", "activity, negative = inhibition": "21.4% (inactive)"},
      {"compound": "Cc1ccc(S(=O)(=O)NC(=O)c2cccc(C)c2)cc1", "activity, negative = inhibition": "-7.96% (inactive)"},
      {"compound": "CC(C)c1nc2ccc(C(=O)O)cc2[nH]1", "Potency": "20 µM (active)"},
      {"compound": "Fc1ccc(Br)cc1/C=N/n1cnnc1", "activity, negative = inhibition": "-6.06% (inactive)"},
      {"compound": "CCOc1c(Cl)cc(/C=N/O)cc1OC", "activity, negative = inhibition": "4.4% (inactive)"},
      {"compound": "O=[N+]([O-])/C=C/c1ccc2c(ccn2Cc2ccccc2)c1", "Potency": "11.2 µM (active)"},
      {"compound": "O=C(CN(Cc1ccc(Br)cc1)S(=O)(=O)c1ccccc1)NCc1ccncc1", "activity, negative = inhibition": "-8.26% (inactive)"},
      {"compound": "Cc1ccc(C)c(N2CCN(S(=O)(=O)c3c(C)[nH]c(C)c3C(=O)N3CCCC3)CC2)c1", "activity, negative = inhibition": "6.41% (inactive)"},
      {"compound": "CCCNC(=S)N1CCC(NC(=O)c2ccc(OC)cc2)CC1", "activity, negative = inhibition": "-0.164% (inactive)"},
      {"compound": "O=C1Nc2cc(C(=O)N3CCN(c4ccc(F)cc4)CC3)ccc2NC1CSCc1cccc(F)c1", "note": "(configuration not stated)", "activity, negative = inhibition": "3.66% (inactive)"},
      {"compound": "Cc1cccc(C(=O)NCC(=O)OCC(=O)N2CC3(C)CC2CC(C)(C)C3)c1", "note": "(configuration not stated)", "activity, negative = inhibition": "-8.87% (inactive)"},
      {"compound": "Cc1cnc(NC(=O)c2ccccn2)s1", "Potency": "4.47 µM (active)"},
      {"compound": "O=C(c1ccccc1)N1CCN(C(=O)c2cc3nc(-c4ccccc4)cc(C(F)(F)F)n3n2)CC1", "activity, negative = inhibition": "-8.68% (inactive)"},
      {"compound": "CCc1ccc(-c2nnn(Cc3nc4ccccc4s3)n2)cc1", "Potency": "10 µM (active)"},
      {"compound": "Cc1cc(C)cc(NC(=O)NC2CCCCCCC2)c1", "activity, negative = inhibition": "-0.699% (inactive)"},
      {"compound": "O=C(CN1CCCCCC1)Nc1c(Cl)cc(Cl)cc1Cl", "activity, negative = inhibition": "17.5% (inactive)"},
      {"compound": "O=[N+]([O-])c1ccc2nc(-c3ccccn3)[nH]c2c1", "Potency": "6.31 µM (active)"},
      {"compound": "CCC1C/C(=C/c2cccs2)C(=O)/C(=C/c2cccs2)C1", "note": "(configuration not stated)", "activity, negative = inhibition": "-6.69% (inactive)"},
      {"compound": "CN(C)c1ccc(-c2nc(NCCN3CCOCC3)c3ccccc3n2)cc1", "activity, negative = inhibition": "-27.7% (inactive)"},
      {"compound": "O=C(CNC(=O)c1ccc(Br)o1)NCC1CCCO1", "note": "(configuration not stated)", "activity, negative = inhibition": "1.42% (inactive)"},
      {"compound": "Cc1cc(-c2ccc(C)c(S(=O)(=O)NCCCN(Cc3ccccc3)C(C)C)c2)on1", "activity, negative = inhibition": "13.3% (inactive)"},
      {"compound": "CC1=NN(Cc2ccccc2)C(=O)/C1=C/c1ccc(N(C)C)cc1", "activity, negative = inhibition": "4.44% (inactive)"},
      {"compound": "COc1ccccc1N(CC(=O)N/N=C(\\C)c1ccccc1O)S(=O)(=O)c1ccc(C)cc1", "Potency": "0.708 µM (active)"},
      {"compound": "COc1ccc(-c2cn3ccc(C)cc3n2)cc1", "Potency": "5.01 µM (active)"},
      {"compound": "O=C(NCCc1c[nH]c2ccccc12)c1cccc(Br)c1", "activity, negative = inhibition": "2.54% (inactive)"},
      {"compound": "COc1cc(C(=O)OCC(=O)NC(C)CCc2ccccc2)cc(OC)c1OC", "note": "(configuration not stated)", "activity, negative = inhibition": "3.99% (inactive)"},
      {"compound": "Cc1ccsc1/C=N/Nc1ccc(Cl)nn1", "activity, negative = inhibition": "1.26% (inactive)"},
      {"compound": "O=C(NCc1cccc(Cl)c1)C1CCC(=O)N(C2CC2)C1", "note": "(configuration not stated)", "activity, negative = inhibition": "-5.17% (inactive)"}
    ]}
  ]
}
